Drawing on PubChem BioAssay (NCATS), this text covers outcome for 21 compounds.

The structures appear in SMILES notation. Results filed as inconclusive are left out. Active and inactive are the calls of the source. Calls come from the whole dose curve; as a rule, active = well fitted curve in the direction sought with a large enough effect in the signal ratio; inconclusive = small, poorly fitted or top-dose-only effect, or a change in a side signal; inactive = no such curve, though single readings can be large or run the other way; the % refers to the signal ratio.

Tumor necrosis factor (Homo sapiens), sequence (P01375 whole entry, looked up): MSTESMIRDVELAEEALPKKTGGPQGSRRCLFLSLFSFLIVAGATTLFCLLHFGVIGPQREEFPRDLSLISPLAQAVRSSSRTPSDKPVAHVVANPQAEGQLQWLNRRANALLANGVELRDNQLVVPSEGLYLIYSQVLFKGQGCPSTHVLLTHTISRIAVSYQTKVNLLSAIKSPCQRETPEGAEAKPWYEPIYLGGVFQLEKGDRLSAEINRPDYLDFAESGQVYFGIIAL

The assay addresses Tumor necrosis factor (Homo sapiens) (UniProt P01375). Put plainly: qHTS assay to identify small molecules that stimulate Tumor Necrosis Factor-alpha (TNF-alpha) secretion (AID 651757). The following applies: Human cells, HTRF 665/615 ratio; series mostly up to 92.2 µM. The source says: National Center for Advancing Translational Sciences [NCATS]
NIH Chemical Genomics Center [NCGC]
National Institutes of Environmental Health Sciences [NIEHS]
National Toxicology Program [NTP]
Tumor Necrosis Factor-alpha (TNF-alpha), a secreted cytokine, plays an important role in inflammatory diseases and immune disorders. TNF-alpha, a 17 kDa cytokine, is mainly secreted by activated macrophages and monocytes in response to several inflammatory and immunological stimuli. To study the effect of environmental chemicals on TNF-alpha secretion, a homogeneous TNF-alpha assay was developed using Time Resolved fluorescence (HTRF) technology based on Time Resolved Fluorescent Resonance Energy Transfer (TR-FRET) (Leister et al., Current Chemical Genomics, 5:21-29, 2011). This assay allows measuring TNF-alpha secreted from the cells in a 1536-well plate format.
THP-1 cells were dispensed at 3000 cells/5ul/well in 1536-well white solid plates. After addition of 23 nl of compound, positive controls and DMSO only, the assay plates were incubated at 37 C for 17 hrs, followed by addition of 5 uLof mixture of cryptate labeled and XL665 labeled anti-TNF-alpha antibodies. After the assay plates were incubated at room temperature for 3 hr, the plates were measured by an EnVision plate reader.
Background: In qHTS, concentration-response curves come from the screen itself.
In the case of `CC(=O)Nc1ccccc1`, the result was inactive.

`CCN(CC)C(=O)c1cccc(C)c1`: the result was inactive.

`FC(F)(F)C(Cl)Br` (stereo unspecified): the result was inactive.

For `O=C1c2cccc(O)c2C(=O)c2c(O)cccc21`, the result was inactive.

In the case of `CC(=O)NS(=O)(=O)c1ccc(N)cc1`, the outcome was inactive.

Take `CC(=O)Nc1cccc(O)c1`: the outcome was inactive.

With `CCCCCCCC(=O)OCC(COC(=O)CCCCCCC)OC(=O)CCCCCCC`, the outcome was inactive.

For the compound `Cc1cc(=O)[nH]c(=S)[nH]1`, the outcome was inactive.

Turning to `CCCCCC(N)=O`, the result was inactive.

Consider `COc1ccc(O)cc1`, for which the outcome was inactive.

Turning to `C=CCNC(N)=S`, the outcome was inactive.

As for `CCCCOC(=O)c1ccc(N)cc1`, the result was inactive.

As for `O=C(c1ccccc1)C(O)c1ccccc1` (stereo unspecified), the outcome was inactive.

Regarding `CC(=O)OCC(COC(C)=O)OC(C)=O`, the outcome was inactive.

For the compound `CCCC(O)C(CC)CO` (stereo unspecified), the outcome was inactive.

Consider `Cc1c(N(C)C)c(=O)n(-c2ccccc2)n1C`, for which the result was inactive.

As to `CC1CC(OC(=O)c2ccccc2O)CC(C)(C)C1` (stereo unspecified), the outcome was inactive.

Take `O=C(O)CCCCC1CCSS1` (stereo unspecified): the result was inactive.

On to `Cc1cc(C)nc(NS(=O)(=O)c2ccc(N)cc2)n1`, for which the outcome was inactive.

Regarding `O=C1C(c2[nH]c3ccccc3c2O)=Nc2ccccc21`, the outcome was inactive.

As to `CC(=O)Nc1ccc(C(=O)O)cc1`, the result was inactive.
